According to PubChem BioAssay AID1578 (Sanford-Burnham Center for Chemical Genomics, 2009):
In all, about 290,000 compounds went through this assay and about 3,000 (1%) were called active. No stated cut-off is given here; in the data, active means inhibition mostly above about 36% (no sharp cut-off); inactive means mostly below about 34%. What follows is part of a selection rich in actives, with near analogues and random picks from the rest.

Assay: NOD1 signaling inhibitors, primary screen, cell-based, luminescence, uHTS (AID 1578);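 further: HEK-293T reporter cells stimulated with the NOD1 agonist gamma-tri-DAP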
Conditions: NOD1-driven NF-kB luciferase reporter cells, at 4 µM, active compounds read high

Row | Structure (SMILES) | inhibition
1 | COc1cc(O)c(C(CCN2CCOCC2)c2ccc(N(C)C)cc2)c(OC)c1 (stereo not drawn) | 4.8% (inactive)
2 | COc1ccc2ccccc2c1/C=N\NC(=O)c1ccc(C)s1 | -3.2% (inactive)
3 | Cc1ccc(CSc2nnc3ccc(-c4ccncc4)nn23)cc1 | -23.9% (inactive)
4 | CCOc1cc(C(=O)Nc2ccc3c(c2)OCO3)ccc1OC(F)F | -17.4% (inactive)
5 | CCOC(=O)c1c(C)[nH]c2c1-c1ccccc1C(=O)C2=O | 106% (active)
6 | OCCN(CC#CCC(O)(c1ccccc1)C1CCCC1)CCO (stereo not drawn) | -2% (inactive)
7 | COc1ccc(C(=O)C/C(=C\C(=O)c2ccc(C)cc2)c2ccccc2)cc1 | 71.2% (active)
8 | Cc1ccc(S(=O)(=O)C(C#N)c2nc3ccccc3nc2N2CCCCC2)cc1 (stereo not drawn) | -4.7% (inactive)
9 | CC1(C)Cc2c(sc(NC(=O)c3ccccc3)c2C(=O)O)CO1 | -22.9% (inactive)
10 | CC(C)Cc1nnc(NC(=O)CCC(=O)NC2CCCC2)s1 | -20.3% (inactive)
11 | Cc1ccc(C(=O)NC(C(=O)Nc2ccccc2)c2ccccc2)cc1 (stereo not drawn) | -3.5% (inactive)
12 | Cc1ccccc1C(=O)Nc1cc(-c2cc(C(C)(C)C)oc2C)nn1C | -3.8% (inactive)
13 | COc1cc2ncnc(Nc3cccc(Cl)c3)c2cc1OC | 45.3% (active)
14 | O=C1CSC(c2ccccc2F)N1CCN1CCCCC1 (stereo not drawn) | -19% (inactive)
15 | O=C(/C=C\Nc1ccc2c(c1)OCO2)c1cccs1 | -64.5% (inactive)
16 | C/C(=N/NC(=O)c1nnn(-c2nonc2N)c1-c1ccccc1)c1ccncc1 | -26.6% (inactive)
17 | CC1=C(C(=O)N2CCOCC2)C(c2ccc(-c3ccccc3)cc2)NC(=S)N1 (stereo not drawn) | -25.1% (inactive)
18 | COc1ccc(-c2nnc3n2N=C(C)CS3)cc1 | 8.4% (inactive)
19 | Cc1onc(-c2c(F)cccc2Cl)c1C(=O)NC(=S)NC1CCS(=O)(=O)C1 (stereo not drawn) | -19.3% (inactive)
20 | COc1ccc(S(=O)(=O)N2CCC(NC(=O)c3cccc(F)c3)CC2)cc1 | -7.7% (inactive)
21 | CCC(=O)Nc1nc2ccccc2n1Cc1ccc(Cl)cc1 | 101% (active)
22 | O=C(Cc1c(Cl)cccc1Cl)Nc1ccncc1Cl | 5.2% (inactive)
23 | C/C(=N\NC(=O)C1CC1)c1cccs1 | -17.5% (inactive)
24 | C=CCn1cc(C(=O)OCC)c(=O)c2cc(F)c(F)cc21 | 2.3% (inactive)
25 | C=C(C)Cn1c(NCCC)nc2c1c(=O)n(C)c(=O)n2C | -26.6% (inactive)
26 | N#C/C(=C/c1ccc(Sc2nc3ccccc3[nH]2)o1)c1cccc(Br)c1 | 3.1% (inactive)
27 | Cc1cc(C(=O)CSc2nnc3ccccn23)c(C)n1-c1ccccc1 | 82% (active)
28 | Cc1cccc(Nc2nc3c(s2)CCCC3)c1 | -49.8% (inactive)
